Screens deposited in PubChem BioAssay by several laboratories.
IDE cell inh: inhibitors of human insulin-degrading enzyme in cells | P14735 | HEK cells, FAbetaB cleavage, fluorescence polarization | inhibition, % at 5.59 µM | hit rate 0.41% among 320,000 | AID 434962;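 active means percent inhibition above the average of all tested compounds plus 3 SD, set per screening campaign, cut at about 16% in these data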;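 further: IDE supplied by intact live HEK cells; FP after avidin binding of uncleaved biotin substrate so inhibition keeps polarization high; 0% = DMSO wells and 100% = 60 µM reference IDE inhibitor Ii1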
Target sequence (P14735 whole entry, looked up): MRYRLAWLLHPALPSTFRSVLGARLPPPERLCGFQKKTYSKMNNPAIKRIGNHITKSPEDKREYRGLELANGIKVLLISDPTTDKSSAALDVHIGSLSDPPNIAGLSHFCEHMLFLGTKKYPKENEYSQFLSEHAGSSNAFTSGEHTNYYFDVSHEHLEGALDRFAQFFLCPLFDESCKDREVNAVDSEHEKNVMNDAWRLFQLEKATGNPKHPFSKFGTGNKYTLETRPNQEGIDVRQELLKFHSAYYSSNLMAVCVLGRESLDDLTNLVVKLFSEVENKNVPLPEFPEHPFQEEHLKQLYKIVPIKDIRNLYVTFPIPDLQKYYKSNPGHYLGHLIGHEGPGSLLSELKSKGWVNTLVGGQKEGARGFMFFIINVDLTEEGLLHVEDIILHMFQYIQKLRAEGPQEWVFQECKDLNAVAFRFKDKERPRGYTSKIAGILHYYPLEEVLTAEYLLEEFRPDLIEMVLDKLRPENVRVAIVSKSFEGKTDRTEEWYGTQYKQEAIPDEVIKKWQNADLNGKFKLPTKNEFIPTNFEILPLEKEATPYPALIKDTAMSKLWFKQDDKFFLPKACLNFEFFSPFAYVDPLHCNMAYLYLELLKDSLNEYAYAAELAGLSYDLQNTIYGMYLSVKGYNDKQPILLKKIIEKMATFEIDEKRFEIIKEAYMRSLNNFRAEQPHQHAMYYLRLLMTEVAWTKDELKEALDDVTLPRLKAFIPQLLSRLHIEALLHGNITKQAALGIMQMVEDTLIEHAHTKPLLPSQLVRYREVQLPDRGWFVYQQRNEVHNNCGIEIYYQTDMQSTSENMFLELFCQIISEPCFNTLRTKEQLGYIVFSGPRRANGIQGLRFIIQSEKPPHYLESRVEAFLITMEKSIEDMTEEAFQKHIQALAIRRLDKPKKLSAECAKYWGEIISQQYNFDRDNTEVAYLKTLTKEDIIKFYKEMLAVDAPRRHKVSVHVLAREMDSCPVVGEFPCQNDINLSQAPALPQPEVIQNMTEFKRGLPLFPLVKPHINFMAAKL
IDE act: boosts human insulin-degrading enzyme activity in HEK cells. hit rate 0.073% among 340,000. P14735. activation, % at 5.96 µM. FAbeta-B cleavage, fluorescence polarization; 0% vehicle, 100% cell-free pure enzyme wells;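 active means activation above the mean of all tested compounds plus 3 SD, set per screening campaign, cut at about 17% in these data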
Keap1-Nrf2 PPI: disrupts human Keap1 binding to Nrf2 peptide. Q14145. Keap1 Kelch-Nrf2 peptide fluorescence polarization, 1536-well. inhibition, % at 9.4 µM. hit rate 0.15% among 340,000; in the data active means inhibition above about 12%;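 further: human Keap1 Kelch domain with fluorescein labeled Nrf2 9mer peptide probe; 0% = neutral control wells and 100% = peptide positive control; higher means more block of Keap1 binding to Nrf2 peptide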
Cardiac RTF inh: cardiac RTF calcium desensitization; P19429+P45379; IANBD-labeled cardiac RTF, Ca2+ fluorescence; inhibition, % at 7.15 µM; hit rate 0.12% among 340,000;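 active means inhibition above the mean inhibition of all tested compounds plus 3 SD, cut at about 17% in these data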;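 further: assay run at fixed EC70 calcium of 1.6 mM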
RTF Ca sens act: increases calcium sensitivity of human cardiac regulated thin filaments. P19429+P45379. IANBD-labeled TnC RTF fluorescence at EC20 calcium; 0% EC20 calcium, 100% full calcium. activation, % at 7.2 µM. hit rate 0.24% among 340,000. AID 493008;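 active means activation above the mean over all tested compounds plus 3 SD, cut at about 30% in these data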;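 further: rise in fluorescence read as greater calcium sensitivity of cardiac thin filaments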
LANA DNA inh: blocks KSHV LANA C-terminal domain binding to DNA. MBP-C-LANA/FAM-LBS DNA binding, fluorescence polarization. inhibition, % at 9 µM. hit rate 0.078% among 340,000;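 active means highest replicate inhibition at or above 60% at 9 µM, even if other replicates fall short; inactive means all replicates below 60% inhibition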;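 further: 0% = neutral control wells and 100% = 4 µM acridine orange control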
IDE inh confirm: confirmation of human insulin-degrading enzyme inhibitors in cells; inhibition, % at 5.59 µM; AID 435028; HEK cells, FAbetaB cleavage, fluorescence polarization; shares compounds with IDE cell inh; hit rate 51% among 1,200;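 active means mean inhibition across triplicate wells above the cutoff set by the earlier primary insulin-degrading enzyme screen, cut at about 16% in these data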;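 further: 0% = DMSO wells and 100% = 60 µM reference IDE inhibitor Ii1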
HEK cytotox: kills HEK cells in IDE inhibitor counter-screen; shares compounds with IDE cell inh; HEK293 cytotoxicity, ATP luminescence; inhibition, % at 5.59 µM; hit rate 28% among 1,200; AID 449730; in the data active means inhibition above about 22%;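 further: 0% = vehicle wells and 100% = reference cytotoxic drug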
RTF inh confirm: confirmation of inhibitors of cardiac thin filament calcium sensitivity | shares compounds with Cardiac RTF inh | reconstituted cardiac thin filaments, calcium sensitivity fluorescence | inhibition, % at 7.15 µM | hit rate 8% among 360 | AID 504635; in the data active means inhibition above about 18%
Keap1 Kelch bind: binders of human Keap1 Kelch domain; AID 651823; max delta Tm, degrees C; Keap1 Kelch thermal shift, delta Tm; stronger effect = higher value; hit rate 8% among 400; shares compounds with Keap1-Nrf2 PPI; in the data active means max delta Tm above about 0.48 degrees C
Active calls of the source: *; i = inactive; . = not tested or not shown; ! = repeats disagree. Most compounds without a hit are left out; they make up all but 0.81% or so of the library.

SMILES | IDE cell inh | IDE act | Keap1-Nrf2 PPI | Cardiac RTF inh | RTF Ca sens act | LANA DNA inh | IDE inh confirm | HEK cytotox | others
CCN1C(=O)NC(=O)/C(=C\c2cn(CC(=O)N3CCCCC3)c3ccccc23)C1=O | 2 | -2 | 21* | -3 | 2 | 37 | . | . | Keap1 Kelch bind=-0.11
FC(F)(F)Oc1ccc(NC2=NCCCS2)cc1 | 4 | 1 | -1 | -8 | 7 | 1 | . | .
Nc1ccc2ccc3cccc[n+]3c2c1 | -28 | 46* | 138* | i | 743* | 152* | . | .
CCOc1ccc(N2C(=O)/C(=C\c3cccs3)C(=O)NC2=S)cc1 | 4 | . | . | . | . | . | . | .
Cc1cccc(-n2c(O)c(/C=C/C=Nc3ccccc3)c(=O)[nH]c2=O)c1 | 38* | -49 | -122 | -100 | 77* | -18 | 56* | 8
O=C(O)c1ccc(/C=C/c2nc3ccccc3c(=O)n2-c2ccc(Br)cc2)cc1 | -1 | 0 | -3 | 5 | -4 | 0 | . | .
CN1C(=O)C(=Cc2ccc(N3CCOCC3)o2)C(=O)N(C)C1=O | 11 | -21 | -65 | -84 | 72* | -19 | . | .
O=C1NC(=O)N(c2ccc3c(c2)OCO3)C(=O)/C1=C\c1ccc(N2CCCCC2)o1 | 19* | -34 | -58 | -88 | 50* | -38 | 21* | 14
COc1ccccc1-n1c(/C=C/c2ccc(O)cc2)nc2ccccc2c1=O | 90* | -81 | 0 | -14 | -1 | -1 | 128* | 13
O=C(NCCN1CCCCC1)c1ccc(Cl)nc1Cl | 0 | 0 | -6 | -7 | 3 | -1 | . | .
O=C(Cc1ccccc1)OCC(=O)N1CCN(S(=O)(=O)c2ccc(Cl)cc2)CC1 | 0 | -1 | 2 | -4 | -8 | 0 | . | .
CN(C)[C@@H]1C(=O)C(C(N)=O)=C(O)[C@@]2(O)C(=O)C3=C(O)c4c(O)cccc4[C@@](C)(O)C3[C@H](O)C12 (some centres not stated) | -1 | -1 | -7 | 21*! | 10 | 72*! | . | . | RTF inh confirm=-5
O=[N+]([O-])c1ccc(NCc2ccccc2)c2nonc12 | 34* | . | . | . | . | . | 26* | 16
Cc1ccc(C2=NN(CCC(=O)N3CCC4(CC3)OCCO4)C(=O)CC2)cc1 | -2 | 2 | 0 | 3 | -1 | -2 | . | .
COC(=O)C1=C(c2cc3ccccc3o2)C[C@@H]2CC[C@H]1N2C(=O)N1CCC(O)CC1 | 4 | -8 | -1 | 3 | 2 | 3 | . | .
O=[N+]([O-])c1ccc(NCc2ccc(Cl)cc2)c2ccncc12 | 4 | -1 | -1 | -13 | 0 | -3 | . | .
Cc1ccccc1N1C(=O)NC(=O)/C(=C/c2ccc(N3CCOCC3)o2)C1=O | 27* | -11 | -159 | -61 | 51* | -40 | 19* | 3
Nc1ccc2nonc2c1[N+](=O)[O-] | 3 | 9 | 52* | -131 | 102* | 80* | . | . | Keap1 Kelch bind=-0.08
CN1CC(C(=O)c2ccccc2)C(C(=O)c2ccccc2)C1 (configuration not stated) | -2 | -7 | -5 | -6 | 2 | 1 | . | .
CCc1c(C)nc(N)nc1N1N=C1SC(C(C)=O)C(C)=O | 1 | -7 | -1 | -6 | 10 | 0 | . | .
O=c1c2ccc(Cl)cc2[nH]c(=S)n1-c1cccnc1 | -2 | 0 | 2 | 0 | 0 | 0 | . | .
Cc1cccc(N2C(=O)/C(=C/c3ccc(N4CCN(C)CC4)o3)C(=O)NC2=S)c1C | 9 | -26 | -154 | -45 | 89* | -33 | . | .
CCc1ccccc1N1C(=O)/C(=C/c2ccc(N3CCN(C)CC3)o2)C(=O)NC1=S | 1 | -20 | -99 | -41 | 65* | -21 | . | .
CN1CCN(Cc2cn(C)c3ccccc23)CC1CCO (configuration not stated) | -1 | 2 | 1 | 3 | 23 | -2 | . | .
COc1ccc(CN2C(=O)NC(=O)/C(=C/c3ccoc3)C2=O)cc1 | 27* | -35 | -104 | -62 | 20 | 1 | 9 | 4
SMILES | IDE cell inh | IDE act | Keap1-Nrf2 PPI | Cardiac RTF inh | RTF Ca sens act | LANA DNA inh | IDE inh confirm | HEK cytotox | others
Cc1ccccc1N1C(=O)/C(=C/c2ccco2)C(=O)NC1=S | 1 | . | . | . | . | . | . | .
O=c1cc(C(F)(F)F)c2cc3c4c(c2o1)CCCN4CCC3 | 128* | -94 | 14* | i | 545* | 19 | 26* | 19 | Keap1 Kelch bind=-0.05
Cc1cc(N(CCCl)CCCl)ccc1C=Cc1ccncn1 | . | -26 | -4 | -95 | 79* | 0 | . | .
CCCCn1c(O)c(C(CC)=NCCc2ccccc2)c(=O)[nH]c1=O | 3 | -2 | -7 | 0 | -1 | 1 | . | .
O=C1NC(=S)NC(=O)C1=Cc1c(Cl)cccc1Cl | . | 2 | 0 | -3 | 0 | -1 | . | .
COc1ccc2c3c1OC1[C@H](O)CCC4[C@@H](C2)N(C)CC[C@]314 (some centres not stated) | -1 | 4 | 3 | -16 | -4 | 1 | . | .
c1ccc(C2CC3CC4(CCCC4)N2O3)cc1 (configuration not stated) | -1 | 18* | -6 | -1 | -2 | 2 | . | .
COc1cc(C)cc(CN2CC=C(c3ccccc3)CC2)c1O | 4 | 0 | 1 | -3 | -3 | 0 | . | .
O=C(O)CNC1c2ccccc2CSc2ccccc21 (configuration not stated) | -4 | . | . | . | . | . | . | .
Fc1ccc(C(OCCN2CCN(CCCc3ccccc3)CC2)c2ccc(F)cc2)cc1 | -3 | 9 | 0 | 17* | -3 | 2 | . | . | RTF inh confirm=-2
COc1ccc(N2C(=O)/C(=C/c3ccc(C)o3)C(=O)NC2=S)c(OC)c1 | 8 | 4 | -7 | -6 | 3 | -1 | . | .
